Reference: PubChem BioAssay AID1159580 (chemical genetic matrix, 2015)
About 2,000 (36%) of roughly 5,500 compounds were called active. Roughly 18% stayed inconclusive and do not appear here. Cut-off read from the data, not from the text of the source: active = normalized growth mostly below about 0.91 (no sharp cut-off); inconclusive = no clear call, values can overlap the other calls; inactive = mostly above about 0.92. Some of the results follow.

Experiment: chemical genetic growth profiling, strain panel (AID 1159580);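 note: tested at 20 µM; growth read once vehicle control cultures reached saturation at 30 °C; 1 = growth at the plate median or of vehicle wells; lower values mean less growth of the strain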
Details: growth OD

Measured: normalized growth

CCOC(=O)[C@H](CCc1ccccc1)N[C@@H](C)C(=O)N1CCC[C@H]1C(=O)O
inactive: S. cerevisiae deletion strains, locus YJR075W, strain HOC1, hits give low values 1.01 | S. cerevisiae deletion strains, locus YKL009W, strain mrt4, hits give low values 1.04 | S. cerevisiae deletion strains, locus YKL068W, hits give low values 0.998 | S. cerevisiae deletion strains, locus YKL085W, strain MDH1 (second series), hits give low values 1 | S. cerevisiae deletion strains, locus YKL085W, strain MDH1, hits give low values 1 | S. cerevisiae deletion strains, locus YKL160W, strain elf1, hits give low values 0.988 | S. cerevisiae deletion strains, locus YKL190W, strain CNB1, hits give low values 0.998 | S. cerevisiae deletion strains, locus YKR001C, strain vps1, hits give low values 1.02 | S. cerevisiae deletion strains, locus YKR026C, strain gcn3, hits give low values 1 | S. cerevisiae deletion strains, locus YKR091W, strain srl3, hits give low values 0.994 | S. cerevisiae deletion strains, locus YLL001W, strain dnm1, hits give low values 0.981 | S. cerevisiae deletion strains, locus YLL026W, hits give low values 0.989 | S. cerevisiae deletion strains, locus YLL041C, strain sdh2, hits give low values 1.01 | S. cerevisiae deletion strains, locus YLR027C, strain aat2, hits give low values 0.985 | S. cerevisiae deletion strains, locus YLR039C, strain RIC1, hits give low values 1 | S. cerevisiae deletion strains, locus YLR058C, strain SHM2, hits give low values 1.01 | S. cerevisiae deletion strains, locus YLR102C, strain apc9, hits give low values 1.02 | S. cerevisiae deletion strains, locus YLR113W, strain HOG1, hits give low values 1.05 | S. cerevisiae deletion strains, locus YLR221C, strain rsa3, hits give low values 0.975 | S. cerevisiae deletion strains, locus YLR258W, strain gsy2, hits give low values 0.992 | S. cerevisiae deletion strains, locus YLR262C, strain YPT6 (second series), hits give low values 0.998 | S. cerevisiae deletion strains, locus YLR262C, strain YPT6, hits give low values 1.03 | S. cerevisiae deletion strains, locus YLR268W, strain sec22, hits give low values 1.01 | S. cerevisiae deletion strains, locus YLR320W, strain mms22, hits give low values 0.984 | S. cerevisiae deletion strains, locus YLR330W, strain CHS5, hits give low values 1 | S. cerevisiae deletion strains, locus YLR342W, strain FKS1 (second series), hits give low values 1 | S. cerevisiae deletion strains, locus YLR342W, strain FKS1, hits give low values 0.994 | S. cerevisiae deletion strains, locus YLR357W, strain rsc2, hits give low values 0.938 | S. cerevisiae deletion strains, locus YLR370C, strain arc18, hits give low values 0.994 | S. cerevisiae deletion strains, locus YLR371W, strain rom2, hits give low values 1.02 | S. cerevisiae deletion strains, locus YLR384C, strain iki3, hits give low values 1 | S. cerevisiae deletion strains, locus YLR418C, strain cdc73, hits give low values 1.01 | S. cerevisiae deletion strains, locus YML016C, strain PPZ1, hits give low values 1.01 | S. cerevisiae deletion strains, locus YML032C, strain rad52, hits give low values 1.02 | S. cerevisiae deletion strains, locus YML120C, strain ndi1, hits give low values 1.03 | S. cerevisiae deletion strains, locus YML124C, strain tub3, hits give low values 1.01 | S. cerevisiae deletion strains, locus YMR058W, strain fet3, hits give low values 1.01 | S. cerevisiae deletion strains, locus YMR078C, strain ctf18, hits give low values 1.01 | S. cerevisiae deletion strains, locus YMR125W, strain sto1, hits give low values 0.991 | S. cerevisiae deletion strains, locus YMR129W, hits give low values 1.01 | S. cerevisiae deletion strains, locus YMR205C, strain PFK2, hits give low values 0.973 | S. cerevisiae deletion strains, locus YMR223W, strain ubp8, hits give low values 1.02 | S. cerevisiae deletion strains, locus YMR231W, strain pep5, hits give low values 0.988 | S. cerevisiae deletion strains, locus YMR263W, strain SAP30, hits give low values 1.01 | S. cerevisiae deletion strains, locus YMR307W, strain GAS1, hits give low values 1.02 | S. cerevisiae deletion strains, locus YNL067W, strain RPL9B, hits give low values 1.01 | S. cerevisiae deletion strains, locus YNL071W, strain lat1, hits give low values 1.01 | S. cerevisiae deletion strains, locus YNL128W, strain TEP1, hits give low values 1.02 | S. cerevisiae deletion strains, locus YNL183C, strain NPR1, hits give low values 0.973 | S. cerevisiae deletion strains, locus YNL209W, strain ssb2, hits give low values 0.986 | S. cerevisiae deletion strains, locus YNL233W, strain BNI4, hits give low values 1 | S. cerevisiae deletion strains, locus YNL248C, strain rpa49, hits give low values 1.03 | S. cerevisiae deletion strains, locus YNL250W, strain rad50, hits give low values 1.01 | S. cerevisiae deletion strains, locus YNL271C, strain bni1, hits give low values 1.02 | S. cerevisiae deletion strains, locus YNL298W, strain CLA4, hits give low values 1.04 | S. cerevisiae deletion strains, locus YNL307C, strain MCK1, hits give low values 1.04 | S. cerevisiae deletion strains, locus YNL322C, strain KRE1 (second series), hits give low values 0.963 | S. cerevisiae deletion strains, locus YNR049C, strain mso1, hits give low values 1 | S. cerevisiae deletion strains, locus YNR052C, strain pop2, hits give low values 1.01 | S. cerevisiae deletion strains, locus YOL006C, strain TOP1, hits give low values 1.04 | S. cerevisiae deletion strains, locus YOL012C, strain htz1 0.639 | S. cerevisiae deletion strains, locus YOL147C, strain pex11, hits give low values 1.01 | S. cerevisiae deletion strains, locus YOR001W, strain rrp6, hits give low values 1 | S. cerevisiae deletion strains, locus YOR061W, strain CKA2, hits give low values 1.01 | S. cerevisiae deletion strains, locus YOR069W, strain VPS5, hits give low values 0.992 | S. cerevisiae deletion strains, locus YOR070C, strain gyp1, hits give low values 0.963 | S. cerevisiae deletion strains, locus YOR080W, strain dia2, hits give low values 0.997 | S. cerevisiae deletion strains, locus YOR083W, strain WHI5, hits give low values 0.934 | S. cerevisiae deletion strains, locus YOR106W, strain vam3, hits give low values 0.977 | S. cerevisiae deletion strains, locus YOR136W, strain idh2, hits give low values 1.02 | S. cerevisiae deletion strains, locus YOR144C, strain elg1, hits give low values 1.01 | S. cerevisiae deletion strains, locus YOR184W, strain ser1, hits give low values 1.04 | S. cerevisiae deletion strains, locus YOR231W, strain MKK1, hits give low values 1.04 | S. cerevisiae deletion strains, locus YOR265W, strain rbl2, hits give low values 0.992 | S. cerevisiae deletion strains, locus YOR270C, strain vph1, hits give low values 0.999 | S. cerevisiae deletion strains, locus YOR290C, strain snf2, hits give low values 0.988 | S. cerevisiae deletion strains, locus YOR316C, strain cot1, hits give low values 1.02 | S. cerevisiae deletion strains, locus YPL051W, strain arl3, hits give low values 0.954 | S. cerevisiae deletion strains, locus YPL078C, strain atp4, hits give low values 0.993 | S. cerevisiae deletion strains, locus YPL106C, strain sse1, hits give low values 0.922 | S. cerevisiae deletion strains, locus YPL240C, strain hsp82, hits give low values 0.994 | S. cerevisiae deletion strains, locus YPL241C, strain CIN2, hits give low values 0.999 | S. cerevisiae deletion strains, locus YPL256C, strain CLN2, hits give low values 1.05 | S. cerevisiae deletion strains, locus YPR119W, strain clb2, hits give low values 1.02 | S. cerevisiae deletion strains, locus YPR141C, strain kar3, hits give low values 1.01 | S. cerevisiae deletion strains, locus YPR163C, strain tif3, hits give low values 1.02 | S. cerevisiae deletion strains, locus YPR167C, strain met16, hits give low values 1.02 | S. cerevisiae deletion strains, strain wtn01, hits give low values 1.01 | S. cerevisiae strains, strain wild type, hits give low values 1
